Screens as filed in PubChem BioAssay.
Only some compounds are listed: those with a hit (about 9.5% of all), similar ones and a draw of the others.
ALDH1A1 inh – ALDH1A1 (human) enzyme inhibition | Purified ALDH1A1, NADH fluorescence, propionaldehyde substrate | Potency, µM (titrated, usually from 75.3 µM), for the others: at the top dose activity, negative = inhibition, actives largely listed as inhibitors | hit rate 7.3% among 220,000 | AID 1030; active = well fitted inhibition curve with a large enough effect, not every such curve was filed as active; inconclusive = small, poorly fitted or top-dose-only effect, or another doubt; inactive = no such curve, though single readings can be large or run the other way;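 also: plate controls were no enzyme wells and a reference inhibitor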
Tau fluor counter – counter-screen for tau fibril formation inhibitors. tau K18 P301L Alexa594 fluorescence, heparin fibrillization. Potency, µM (highest dose often 57.7 µM), inactives show at the highest dose activity change, negative = decrease. hit rate 0.93% among 280,000. AID 1463; also: nearly all actives have a fitted effect of over 55% in size
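Human tau K18 P301L (15 uM unlabeled, 0.24 uM Alexa 594-labeled) in 100 mM sodium acetate pH 7 with 20 uM heparin, 6 hr at 37 C. ThT 30 uM added, 1 hr ambient; Alexa 594 FP and total fluorescence read at 555/632 nm.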
NPSR antagonist – antagonists of human neuropeptide S receptor cAMP signaling; Potency, µM (doses to about 38.3 µM), for inactives: at the top dose activity change, negative = inhibition, most hits filed as inhibitors; Q6W5P4; hit rate 1% among 220,000; CHO-NPSR cells, cAMP TR-FRET, antagonist mode; also: nearly all actives have a fitted effect of over 50% in size
Target sequence (Q6W5P4 whole entry, looked up): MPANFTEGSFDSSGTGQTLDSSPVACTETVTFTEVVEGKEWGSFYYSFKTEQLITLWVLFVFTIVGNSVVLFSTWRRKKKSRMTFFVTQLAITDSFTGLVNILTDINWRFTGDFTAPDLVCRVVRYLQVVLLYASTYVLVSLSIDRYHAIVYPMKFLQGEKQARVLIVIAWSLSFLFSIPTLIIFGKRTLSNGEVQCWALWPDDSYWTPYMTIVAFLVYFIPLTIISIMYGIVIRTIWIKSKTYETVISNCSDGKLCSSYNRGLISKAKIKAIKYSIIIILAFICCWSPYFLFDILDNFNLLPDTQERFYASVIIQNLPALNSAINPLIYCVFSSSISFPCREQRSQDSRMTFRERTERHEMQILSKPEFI
Tau FP inhib – inhibitors of human tau fibril formation; P10636; K18 P301L tau heparin fibrillization, Alexa594 FP, 6 h; hit rate 0.39% among 280,000; Potency, µM (doses to about 57.7 µM), without a hit: at the highest dose activity, negative = inhibition, hits mostly inhibitors; also: nearly all actives have a fitted effect of over 55% in size
Target sequence (P10636 561-689 P618L limits assumed): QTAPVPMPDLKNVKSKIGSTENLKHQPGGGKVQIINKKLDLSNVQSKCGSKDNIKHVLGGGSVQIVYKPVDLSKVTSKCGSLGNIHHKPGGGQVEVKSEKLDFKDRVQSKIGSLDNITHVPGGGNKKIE
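Human tau K18 […] P301L fragment, 15 uM unlabeled plus 0.24 uM Alexa 594-labeled tau (final), with compound and 20 uM heparin in 100 mM sodium acetate pH 7; 6 hr at 37 C, then Alexa 594 FP read.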
Tau fibril ThT – inhibitors of human tau fibril formation, thioflavin T binding; AID 1460; P10636; hit rate 2.1% among 270,000; Potency, µM (top dose mostly 57.4 µM), for the others: at the top dose activity, negative = inhibition, most hits filed as inhibitors; recombinant tau K18 P301L (four-repeat tau fragment), heparin-induced fibrillization, ThT fluorescence; also: nearly all actives have a fitted effect of over 55% in size
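Heparin-induced fibrillization of the P301L-mutant K18 repeat-domain fragment of human tau was followed by ThT binding in quantitative high-throughput format.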
HPGD inh – inhibitors of human 15-hydroxyprostaglandin dehydrogenase (HPGD); purified HPGD, NADH fluorescence kinetic, PGE2 substrate; Potency, µM, for inactives: top-dose activity change, negative = inhibition, usual class: inhibitors; P15428; hit rate 4.3% among 150,000; active = well fitted inhibition curve with a large enough effect, not every such curve was filed as active; inconclusive = small, poorly fitted or top-dose-only effect, or another doubt; inactive = no such curve, though single readings can be large or run the other way
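20 nM HPGD preincubated 15 min at room temperature with compound in 50 mM Tris-HCl pH 8, 0.01% Tween 20. Started with 1 mM NAD+ and 30 uM prostaglandin E2; NADH fluorescence (360/450 nm) read 5 times over 30-s intervals, last minus first.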
An asterisk follows results filed as active; ? = inconclusive; · = no result given; [ ] = another dose, or the depositor's remark. Unless noted, calls follow the shape of the dose curve; as a rule, active = well fitted curve in the direction sought with a large enough effect; inconclusive = small, poorly fitted or top-dose-only effect, or another doubt; inactive = no such curve, though single readings can be large; an effect the other way counts as inactive or inconclusive. Unless noted, % is scaled to controls: 0 for no effect and ±100 for the full control effect; potency is read from the fitted curve at half-maximal effect.

SMILES	ALDH1A1 inh	Tau fluor counter	NPSR antagonist	Tau FP inhib	Tau fibril ThT	HPGD inh
Cc1nn(-c2ccccc2)c(N)c1-c1ccccc1	1.6%	-1.6%	1.0%	8.2%	-5.5%	·
CCOC(=O)N1CCN(C(=O)COc2ccc(S(=O)(=O)NC(C)C)cc2)CC1	1.9%	2.1%	1.2%[46.1 µM]	-3.9%	-2.6%	-6.5%
CCC(C)S(=O)(=O)c1oc(-c2cccs2)nc1S(=O)(=O)c1ccccc1 (stereo unspecified)	·	-12.0%	·	-15.9%	8.5%	·
COc1ccc(OCC(=O)Nc2cccc(-c3nc4ccccc4[nH]3)c2)cc1	-10.5%	20µM*[quencher]	?	?	?	-27.1%
CCc1nc(-c2cc(S(=O)(=O)N3CCN(c4ccc(F)cc4)CC3)ccc2OC)no1	·	-19.3%	·	8.8%	-10.2%	·
C=CCNC1=C(Cl)C(=O)N(c2ccccc2Cl)C1=O	25.1µM*	-28.6%	-2.3%[46.1 µM]	?	?	-16.6%
Cc1ccc(N(CC(=O)N/N=C/c2cc(C)n(-c3ccccc3C)c2C)S(C)(=O)=O)cc1	25.1µM*	-27.8%	-43.7%	10.7%	-17.8%	-14.6%
O=C(NNC(=O)c1ccccn1)c1cccc([N+](=O)[O-])c1	8.7%	1.5%	7.2%	5.8%	0.0%	·
CCn1c(SCC(=O)N(C)c2c(N)n(Cc3ccccc3)c(=O)[nH]c2=O)nc2ccccc21	-9.2%	-3.3%	-26.4%	-3.7%	-10.8%	·
CCOCCCn1c(=N)c(C(=O)NC(C)c2ccccc2)cc2c(=O)n3cccc(C)c3nc21 (stereo unspecified)	·	-7.4%	·	-4.3%	-6.9%	·
O=C(CSc1ncnc2c1oc1ccccc12)NCc1ccco1	11.2µM*	0.9%	?	-3.6%	2.9%	8.91µM*
COc1ccc(C=C2C(=O)OC(C)(C)OC2=O)cc1OC	·	-7.0%	-9.3%	-11.1%	-11.1%	·
O=C(C1CCN(c2nnnn2-c2ccccc2)CC1)N1CCN(c2ccccc2)CC1	10µM*	-1.2%	-9.0%[46.1 µM]	2.3%	-16.7%	-3.0%
CSc1cc(/C=N/O)c(SC)s1	?	-16.7%	0.3%[46.1 µM]	-7.4%	-12.8%	11.2µM*
O=C(c1ccc(Cl)cc1)c1cnc(-c2ccccc2)s1	20.2%	0.9%	-0.3%[46.1 µM]	-8.4%	-5.7%	-5.0%
CCc1ccc(-n2c(=O)c3sc4ccccc4c3n(CC(=O)N3CCCC3)c2=O)cc1	·	-11.4%	·	-3.8%	-9.3%	·
Cc1cccc(N2CCN(C(=O)c3ccc(Cl)c(S(=O)(=O)N4CCc5ccccc5C4)c3)CC2)c1C	-4.0%	-4.7%	-11.6%	-1.0%	-0.5%	-20.5%
Nc1ncc(N=Nc2cc(C(=O)O)ccc2Cl)s1	·	-27.7%	-3.7%	?	14.1µM*	·
CCOc1ccc(NC(=S)Nc2ccc(OCC)cc2)cc1	4.3%	-19.6%	-5.2%	10.5%	?	·
CCOC(=O)C1=C(C)N[C@@]2(O)c3ccccc3C(=O)[C@@]12O	31.6µM*	-10.6%	1.8%[46.1 µM]	?	3.55µM*	-7.1%
CCN(CC)S(=O)(=O)c1cccc(-c2nnc(SCC#N)n2Cc2ccccc2)c1	10µM*	-5.8%	-24.0%[46.1 µM]	9.8%	-5.8%	-5.8%
CCOC(=O)CSc1nc(C(C)(C)C)cc(C(F)(F)F)c1C#N	7.1%	-12.5%	-19.0%[46.1 µM]	-3.7%	-6.9%	-10.4%
